Data reported in PubChem BioAssay AID2284193 (EPA ToxCast).
Active and inactive are the calls of the source. How the source made its calls: active means hit-call score of the fitted dose curve at least 0.9, where 1 is the maximum; inactive means score below 0.9.

target: human Tachykinin Receptor NK1 Agonism, TACR1 (gene 6869) (UniProt P25103); test: ERF_TW_GPCR_hTACR1: Eurofins (ERF) G Protein-Coupled Receptor (GPCR) Radioligand Binding LeadHunter Assay for human Tachykinin Receptor NK1 Agonism
Procedure: ERF_TW_GPCR_hTACR1 is a biochemical, single-readout assay that uses extracted gene-proteins in a cell-free assay. Measurements were taken 1.5 hour after chemical dosing in a 96-well plate. See NK1 Human Tachykinin GPCR Binding (Agonist Radioligand) Assay, Panlabs.ERF_TW_GPCR_hTACR1 is an assay component calculated from the ERF_TW_GPCR_hTACR1 assay. It is designed to measure radioligand binding using a type of binding reporter as detected by scintillation counting with radiometry technology.Data from the assay component ERF_TW_GPCR_hTACR1 was analyzed at the assay endpoint, ERF_TW_GPCR_hTACR1, in the positive analysis fitting direction relative to DMSO as the negative control and baseline of activity. Using a type of binding reporter, gain-of-signal activity can be used to understand changes in radioligand binding as they relate to gene TACR1. To generalize the intended target to other relatable targets, this assay endpoint is annotated to the gpcr intended target family, where the subfamily is tachykinin.
Human recombinant neurokinin NK1 receptors expressed in CHO cells are used in modified Tris-HCL buffer pH 7.4. A 36 ug aliquot is incubated with 0.8 nM [3H]Substance P for 90 minutes at 4C. Non-specific binding is estimated in the presence of 10 uM L-703,606. Receptors are filtered and washed, the filters are then counted to determine [3H]Substance P specifically bound. […]

human Tachykinin Receptor NK1 Agonism, TACR1 (gene 6869), sequence (P25103 whole entry, looked up): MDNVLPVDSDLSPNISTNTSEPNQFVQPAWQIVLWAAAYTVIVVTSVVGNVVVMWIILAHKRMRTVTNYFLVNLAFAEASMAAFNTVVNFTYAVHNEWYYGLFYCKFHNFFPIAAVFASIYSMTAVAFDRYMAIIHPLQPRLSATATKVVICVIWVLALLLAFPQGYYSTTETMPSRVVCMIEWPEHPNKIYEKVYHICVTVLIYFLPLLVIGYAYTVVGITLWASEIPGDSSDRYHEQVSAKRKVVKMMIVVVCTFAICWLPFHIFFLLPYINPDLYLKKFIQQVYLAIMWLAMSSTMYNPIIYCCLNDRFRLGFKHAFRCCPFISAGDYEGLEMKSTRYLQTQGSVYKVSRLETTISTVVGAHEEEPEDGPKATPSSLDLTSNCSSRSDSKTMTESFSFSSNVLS

| SMILES | outcome | AC50 |
| --- | --- | --- |
| CCCCC[C@H](O)CC(=O)CCc1ccc(O)c(OC)c1 | inactive |  |
| COc1cc(CCC(=O)CC(=O)CCc2ccc(O)c(OC)c2)ccc1O |  | 5 µM (active) |
